Drawing on PubChem BioAssay AID488977 (Johns Hopkins Ion Channel Center, 2010), this text covers B-score for 100 compounds.

About 1,500 (0.48%) of roughly 310,000 compounds were called active.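 Rule for the calls: active = initial fluorescence not abnormally high and integrated response B-score, plate-corrected, over 3 SD above library mean; inactive = the rest.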 The full list was thinned out, with actives kept by preference.

High affinity choline transporter 1 (Homo sapiens), sequence (Q9GZV3 whole entry, looked up): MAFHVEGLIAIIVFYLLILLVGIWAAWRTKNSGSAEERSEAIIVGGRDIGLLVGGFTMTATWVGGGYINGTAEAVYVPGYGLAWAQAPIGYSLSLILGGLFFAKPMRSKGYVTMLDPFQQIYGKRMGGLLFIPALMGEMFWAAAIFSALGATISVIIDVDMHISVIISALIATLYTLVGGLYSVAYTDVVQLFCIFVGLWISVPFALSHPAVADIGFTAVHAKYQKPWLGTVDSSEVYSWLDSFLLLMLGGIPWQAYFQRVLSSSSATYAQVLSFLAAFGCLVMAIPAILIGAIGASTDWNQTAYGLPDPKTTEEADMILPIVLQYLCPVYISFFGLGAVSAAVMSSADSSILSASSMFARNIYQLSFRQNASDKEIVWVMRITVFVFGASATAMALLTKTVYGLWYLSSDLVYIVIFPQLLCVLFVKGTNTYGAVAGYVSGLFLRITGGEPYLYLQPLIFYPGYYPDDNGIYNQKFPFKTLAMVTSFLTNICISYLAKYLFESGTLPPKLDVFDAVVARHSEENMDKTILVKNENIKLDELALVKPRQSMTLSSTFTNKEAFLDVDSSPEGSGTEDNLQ

This experiment concerns the target High affinity choline transporter 1 (Homo sapiens) (UniProt Q9GZV3). As to the kind of experiment: allosteric activators of human choline transporter – cell-based, membrane potential dye, choline EC20, primary screen (AID 488977). Conditions: CHT-expressing cells, at 10 µM, LV-AA mutant CHT in HEK293 cells; active compounds read high.
Consider `O=C(CCCn1c(SCC(=O)c2ccc(F)cc2)nc2ccccc2c1=O)NCc1ccco1`, for which the B-score entry is “inactive”.
Next, `CN(/N=C/c1ccccc1)C(=S)c1ccccc1`: “inactive”; `CCS(=O)(=O)c1cc([N+](=O)[O-])c(Sc2ccccc2N)s1`: “inactive”.
The result for `COc1ccccc1N(C)S(=O)(=O)c1ccc(Cl)c(C(=O)Nc2ccncc2)c1` reads “inactive”.
For the compound `COc1ccccc1CNC(=O)C1CCN(S(=O)(=O)c2ccc3c(c2)OCCO3)CC1`, the B-score entry was “inactive”.
The result for `O=C(Nc1ccccc1N1CCCCC1)c1cccc(F)c1` reads “inactive”; that for `Cc1onc(-c2ccccc2Cl)c1C(=O)OCc1nnc(-c2ccccc2)o1`, “inactive”; that for `Cn1c(=NC(=O)CSCC(=O)N2CCCCC2)sc2ccccc21`, “inactive”.
In the case of `COC(=O)c1sc(C(F)(F)F)c(-c2ccccc2)c1S(=O)(=O)N(C)C`, the B-score is 9.76 (active).
For the compound `CCCCCCn1cc(C(=O)O)c(=O)c2cc(F)c(N3CCCCC3)cc21`, the B-score entry was “inactive”.
Next, `Cn1cccc1C(=O)NNC(=O)COc1ccc(Br)cc1`: “inactive”; `COc1ccc(S(=O)(=O)N2CCCCC2)cc1NC(=O)C1CC(=O)N(c2ccc3c(c2)OCCO3)C1` (stereo not given): “inactive”.
The result for `CCN(CC)CCn1c2c(c(SCC(=O)Nc3ccc(C(C)C)cc3)nc1=O)CCC2` reads “inactive”; that for `CCCNC(=O)c1ccc(N2CCC3(CC2)CC(c2cccc(Br)c2)=NO3)c(NC(=O)c2ccco2)c1`, “inactive”; that for `O=C(NCCC1CCCCN1S(=O)(=O)c1ccc(Cl)cc1)C(=O)NCc1ccco1` (stereo not given), “inactive”.
On to `C#CCOCCOCCOCCNc1nc(N2CCN(C(=O)CCCCCCCCCCNC(=O)Cn3cc(CCCCCN)nn3)CC2)nc(N2CCN(C(=O)CCCCCCCCCCNC(=O)[C@H](CO)n3cc(CCCSC)nn3)CC2)n1`, for which the B-score entry is “inactive”.
In the case of `CC(=O)Nc1ccc(C(=O)Nc2cccc(S(=O)(=O)NC3=NCCC3)c2)cc1`, the B-score result was “inactive”.
Take `CCN1CCN(c2c(Cl)cccc2NC(=O)c2ccc(Br)o2)CC1`: the B-score is 8.41 (active).
As to `CS(=O)(=O)N(CC(O)Cn1c2ccccc2c2ccccc21)c1cccc2ccccc12` (stereo not given), the B-score entry is “inactive”.
Regarding `CCN(CC)CCn1c2c(c(SCC(=O)Nc3nc4ccccc4s3)nc1=O)CCCC2`, the B-score result is “inactive”.
Take `COc1ccc(-c2cc(C(=O)N/N=C/c3cccnc3)c3ccccc3n2)c(OC)c1`: the B-score entry is “inactive”.
Next, `O=C(COC(=O)Cc1c[nH]c2ccccc12)NCCc1ccccc1`: “inactive”; `Cc1cc(OCC(=O)N(C)c2c(N)n(Cc3ccccc3)c(=O)[nH]c2=O)c(C(C)C)cc1Cl`: “inactive”; `Cc1ccc(-n2c(C)cc(/C=N\NC(=O)CC(=O)NC(C)C)c2C)cc1`: 11.1 (active).
Next, `Nc1ccccc1SC(C[N+](=O)[O-])c1ccccc1` (stereo not given): “inactive”.
Turning to `Cc1cc(C)c(S(=O)(=O)n2cc(C(C)C(N)C(=O)O)c3ccccc32)c(C)c1` (stereo not given), the B-score entry was “inactive”.
On to `Cc1nc(/N=C(\N)NC(=O)NC2CCCCC2)nc2ccccc12`, for which the B-score entry was “inactive”.
The result for `Cc1ccc(N2CC(C(=O)N3CCC4(CC3)CC(=O)c3ccccc3O4)CC2=O)cc1C` (stereo not given) reads “inactive”.
The result for `Cc1nc2ccccc2c(=O)n1Cc1ccc([N+](=O)[O-])cc1` reads “inactive”; that for `O=C(c1ccccc1F)N(Cc1ccccc1)Cc1ccccc1`, 6.51 (active).
As for `COc1ccc(NC(=O)CN(C)C(=O)c2cccc(S(=O)(=O)N3CCN(c4ccccc4)CC3)c2)cc1`, the B-score entry is “inactive”.
Take `Cc1c(OC(C)C(=O)NCC2CCC(C(=O)O)CC2)ccc2c1oc(=O)c1ccccc12` (stereo not given): the B-score result was “inactive”.
Next, `CCCCn1c(N)c(N(CC(C)C)C(=O)c2ccc(Br)o2)c(=O)[nH]c1=O`: “inactive”; `COc1cccc(CNC(=O)C(=O)NCCC2CCCCN2S(=O)(=O)c2ccc(C)cc2)c1` (stereo not given): “inactive”.
For the compound `COc1ccc(C2CC(=O)Nc3cc(C)c(C)cc32)c(OC)c1OC` (stereo not given), the B-score result was “inactive”.
Next, `O=C(C1CCCO1)N1CCC(c2nc3ccccc3[nH]2)CC1` (stereo not given): “inactive”; `Cc1c(CCOC(=O)CC23CC4CC(CC(C)(C4)C2)C3)sc[n+]1Cc1ccc([N+](=O)[O-])cc1`: 8.47 (active); `CCCn1c(C)cc(-c2csc(NC(=O)CCc3nc4ccccc4c(=O)[nH]3)n2)c1C`: “inactive”.
The result for `CSc1ccc(/C=N\NC(=O)CC(=O)NC(C)C)cc1` reads “inactive”.
The result for `COC(=O)c1cc(OC)c(OC)cc1NC(=O)C1CCCO1` (stereo not given) reads “inactive”.
On to `Cc1ccc(/C=C2\CCn3c2nc2cc(C(=O)O)ccc2c3=O)c(C)c1`, for which the B-score entry was “inactive”.
With `CCN(CC)c1ccc(S(=O)(=O)N2CCCCC2)cc1NC(=O)C1=COCCO1`, the B-score result was “inactive”.
The result for `CCn1c(/C=C/Nc2ccccc2)[n+](CC)c2ccc(C(=O)OCC(F)(F)F)cc21` reads 7.01 (active).
The result for `O=C(c1ccccc1)N1CCN(c2ccc([N+](=O)[O-])c(NCc3ccco3)c2)CC1` reads “inactive”.
The result for `CC(C)CC(CO)N1CCN(C(=O)c2ccc(Cl)cc2Cl)CCC1=O` (stereo not given) reads “inactive”; that for `COc1nc(N=C(N)N)nc2c(C)cccc12`, 8.19 (active); that for `CCOc1cc(C(=O)Nc2ccc(S(=O)(=O)Nc3cnc4ccccc4n3)cc2)cc(OCC)c1OCC`, “inactive”.
Take `CC(C)Oc1ccc(S(=O)(=O)N2CCOCC2)cc1NC(=O)C1CSC2(C)CCC(=O)N12` (stereo not given): the B-score entry is “inactive”.
Next, `CCOC(=O)C1CCN(c2ccc(C(=O)O)cc2[N+](=O)[O-])CC1`: “inactive”.
The result for `CCCCn1c(N)c(N(CCC(C)C)C(=O)c2ccc([N+](=O)[O-])o2)c(=O)[nH]c1=O` reads “inactive”; that for `CC(C)c1ccc(S(=O)(=O)N2CCN(C(=O)CN3C(=O)NC(C)(c4ccccc4)C3=O)CC2)cc1` (stereo not given), “inactive”; that for `Brc1cnc2ccccc2c1N1CCCCC1`, “inactive”.
Next, `Cn1c(=NC(=O)c2cnccn2)sc2ccccc21`: 7.8 (active); `COc1ccccc1CCC(=O)NNC(=O)c1ccncc1`: “inactive”.
Consider `Cc1ccc(OCC(=O)Oc2ccccc2[N+](=O)[O-])cc1`, for which the B-score result is “inactive”.
The result for `Cc1nc(N=C(N)N)nc2c(C)cccc12` reads 7.11 (active); that for `Cc1cc(Nc2ccc(Br)cc2)nc2ccccc12`, “inactive”; that for `Cc1ccc(NC(=O)CSCC(=O)Nc2sccc2C#N)cc1`, “inactive”.
The result for `O=C1c2ccccc2S(=O)(=O)N1CC(O)Cn1c2ccccc2c2ccccc21` (stereo not given) reads “inactive”; that for `CCCCCCCCn1c2c(c(=N)c3c1CCC3)CCCC2`, 12.2 (active); that for `Clc1c(OCCCn2ccnc2)ccc2ccccc12`, “inactive”.
The result for `Cc1cc(C)c(S(=O)(=O)N2CCCC2CNC(=O)c2ccc3c(c2)OCO3)c(C)c1` (stereo not given) reads “inactive”.
Take `O=[N+]([O-])c1ccc(N2CCN(S(=O)(=O)c3ccc4ccccc4c3)CC2)cc1NCc1ccco1`: the B-score entry was “inactive”.
The result for `Cc1ccc(Oc2nc(-c3ccccn3)nc3ccccc23)cc1` reads “inactive”; that for `Cc1cc(=O)oc2cc(OCCC[n+]3ccccc3)ccc12`, 8.55 (active); that for `COc1cccc(OCC(=O)Nc2ccccc2C(N)=O)c1`, “inactive”.
The result for `O=S(=O)(NCCCc1ccccc1)c1ccc(Br)cc1` reads “inactive”; that for `CC1(C)CC[C@]2(C(=O)O)CC[C@]3(C)C(=CCC4[C@@]5(C)CC[C@H](O)C(C)(C)C5[C@H](O)C[C@]43C)[C@@H]2C1` (stereo not given in full), “inactive”.
The result for `Cc1ccccc1C(=O)NCC(c1ccco1)N1CCc2ccccc21` (stereo not given) reads 7.63 (active); that for `CCOc1ccc(C2c3[nH]c4ccccc4c3CCN2Cc2cn(CC)nc2C)cc1` (stereo not given), “inactive”.
As for `CCN1C(=O)[C@H]2[C@@H](c3ccc(SC4CCCCC4)c(OC)c3)N[C@@](Cc3ccccc3)(C(=O)OC)[C@H]2C1=O`, the B-score entry was “inactive”.
Next, `O=C(Nc1ccccc1N1CCN(c2ccccc2)CC1)c1cccc(F)c1`: 7.46 (active); `CN(C)C1=NC[C@H](Cc2ccccc2)N1CCc1ccc(F)cc1`: “inactive”; `CCOC(=O)N1CCN(C(=O)c2ccc(S(=O)(=O)Nc3cccc(C(F)(F)F)c3)cc2)CC1`: “inactive”.
For the compound `Cc1ccccc1NC(=O)COc1cccc2c1CCNC2=O`, the B-score result was “inactive”.
`Cc1cc(Br)ccc1NC(=O)CN(C)C(=O)CN1C(=O)NC2(CCCC2)C1=O`: the B-score entry was “inactive”.
In the case of `Cc1cccc(N(Cc2ccccc2)C(=O)c2ccccc2F)c1`, the B-score entry was “inactive”.
The result for `O=C1c2ccccc2C(=O)c2c1cccc2N1CCN(CCO)CC1` reads 8.6 (active).
The result for `COc1cccc(CC2(CO)CCCN(Cc3ccc(OC(F)F)cc3)C2)c1` (stereo not given) reads “inactive”.
Turning to `O=C(Nc1ccc(C(=O)N2CCOCC2)cc1)Nc1cccc(C(F)(F)F)c1`, the B-score entry was “inactive”.
The result for `Cc1ccc(CNC(=O)c2cc(-c3ccccc3C)n(CC3CC(c4cccc([N+](=O)[O-])c4)=NO3)n2)cc1` (stereo not given) reads “inactive”; that for `CC(Sc1nc2ccccc2c(=O)n1Cc1ccco1)C(=O)c1ccccc1` (stereo not given), 7.82 (active).
The result for `COc1ccc(C(CNC(=O)c2cccc(NS(=O)(=O)c3ccc(C)c(F)c3)c2)N2CCCC2)cc1` (stereo not given) reads “inactive”; that for `COc1cccc(OCCCN2CCCCCC2)c1`, “inactive”; that for `Fc1ccccc1COc1cccc2cccnc12`, “inactive”.
The result for `Cc1ccc(S(=O)(=O)N2CCN(C(=O)Cc3sc(C)nc3-c3ccc(F)cc3)CC2)c(C)c1` reads “inactive”; that for `CCN1CCN(c2ccc([N+](=O)[O-])cc2C(=O)c2ccc(Cl)cc2)CC1`, 8.73 (active).
As to `O=C(NCC(c1ccco1)N1CCc2ccccc2C1)c1ccccc1Cl` (stereo not given), the B-score entry is “inactive”.
In the case of `CCN1C(=S)N[C@@H](CCc2ccccc2)[C@H](C(=O)OC)[C@H]1C`, the B-score result is “inactive”.
The result for `Cc1ccccc1N1CCN(CCCOc2ccc3c(C)cc(=O)oc3c2)CC1` reads “inactive”; that for `CCOC(=O)c1cc2ccccc2n1CC(=O)c1ccccc1`, “inactive”.
The result for `CC1=CC(C)(C)N(C(=O)CSc2nccn2C)c2cc(C)ccc21` reads “inactive”.
The result for `Cc1cc2c(cc1C)[n+](C)cn2CC(O)COCC1CC=CCC1` (stereo not given) reads 12.6 (active); that for `O=C1N[C@@H](Cc2ccccc2)C(=O)N2[C@H]1C[C@]1(Br)c3ccccc3N(S(=O)(=O)c3ccccc3)[C@H]21`, “inactive”; that for `CN1CCN(c2nc3c(c(=O)[nH]c(=O)n3C)n2Cc2cccc3ccccc23)CC1`, “inactive”.
Consider `Cn1c(=O)n(C)c2cc(C(=O)Nc3ccc4c(c3)OCO4)ccc21`, for which the B-score is 6.95 (active).
For the compound `O=C(Nc1ccc2nc3n(c(=O)c2c1)CCCC3)c1ccc(Cl)nc1`, the B-score result was “inactive”.
In the case of `O=C(NCc1ccccn1)c1cnc2sccn2c1=O`, the B-score result is “inactive”.
Next, `O=C1c2ccccc2C(=O)c2c1cccc2N1CCN(Cc2ccccc2)CC1`: “inactive”; `Cn1c(=NC(=O)c2ccco2)sc2cccc(F)c21`: “inactive”.
